Shiga inhibitor: Shiga toxin inhibition | Vero cells, Shiga toxin protein synthesis inhibition reporter | inhibition, % at 38.7 µM | actives 9.2% (n = 290,000) | AID 2315; in the data active means inhibition mostly above about 28%, no sharp cut-off; inactive means mostly below about 43%; further: 0% is about no effect
LmPK inh: inhibitors of Leishmania mexicana pyruvate kinase | Q27686 | purified LmPK, Kinase-Glo ATP luminescence, 1 h | Potency, µM (doses to about 57.5 µM), for inactives: at the highest dose activity change, negative = inhibition, actives largely listed as inhibitors | actives 0.37% (n = 290,000) | AID 1721; further: potency means the concentration at half of the fitted maximal effect; on the % scale 0 is the no-effect control and ±100 the full control effect
Target sequence (Q27686 whole entry, looked up): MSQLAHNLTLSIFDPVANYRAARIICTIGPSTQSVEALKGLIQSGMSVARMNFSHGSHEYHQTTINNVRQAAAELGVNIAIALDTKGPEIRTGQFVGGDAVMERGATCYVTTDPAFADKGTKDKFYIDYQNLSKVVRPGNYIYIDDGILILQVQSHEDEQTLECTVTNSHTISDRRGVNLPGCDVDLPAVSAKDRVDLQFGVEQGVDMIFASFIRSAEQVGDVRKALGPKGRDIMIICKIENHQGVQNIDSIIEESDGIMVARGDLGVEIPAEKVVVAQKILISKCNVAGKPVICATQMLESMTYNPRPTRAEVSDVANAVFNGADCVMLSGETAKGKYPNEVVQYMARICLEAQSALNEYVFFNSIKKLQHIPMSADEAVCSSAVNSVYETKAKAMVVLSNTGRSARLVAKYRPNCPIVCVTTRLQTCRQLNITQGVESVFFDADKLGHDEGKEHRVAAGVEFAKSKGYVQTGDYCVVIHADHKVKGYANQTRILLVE
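Kinase-Glo luminescence read after 1 h RT reaction of 0.1 nM LmPK with 0.5 mM PEP and 0.1 mM ADP. Activity scaled between uninhibited and enzyme-free controls.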
Pf growth 96h: P. falciparum growth inhibition at 96 hours. P. falciparum luciferase reporter growth, 96 h. Potency, µM (titrated, usually from 28.7 µM), for the others: at the top dose activity change, negative = inhibition, usual class: inhibitors. actives 6.9% (n = 320,000). AID 504834; further: potency means the concentration at half of the fitted maximal effect; on the % scale 0 is the no-effect control and ±100 the full control effect
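P. falciparum expressing integrated firefly luciferase, in erythrocytes at 2% hematocrit, 0.05% parasitemia, incubated with compounds 96 h at 37 C, 5% CO2. Growth inhibition read as loss of luminescence; two-generation exposure targets delayed-death apicoplast inhibitors.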
Pf growth 48h: inhibits P. falciparum growth in the first generation, 48 h; actives 5.9% (n = 310,000); Potency, µM (top dose mostly 28.7 µM), for inactives: at the top dose activity change, negative = inhibition, usual class: inhibitors; AID 504832; P. falciparum luciferase growth in erythrocytes, 48 h; further: potency means the concentration at half of the fitted maximal effect; on the % scale 0 is the no-effect control and ±100 the full control effect
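Compounds are pin-transferred into medium, infected erythrocytes (2% hematocrit, 0.1% parasitemia final) are added, and plates sit one parasite generation at 37 C in 5% CO2. Detection reagent is then added and luminescence measured.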
Cycloheximide cs: counter-screen for Shiga toxin inhibitors: cycloheximide protein synthesis inhibition; cell reporter, cycloheximide protein synthesis inhibition counterscreen; max response, %; actives 12% (n = 300,000); AID 2314; in the data active means max response mostly above about 13%, no sharp cut-off; inactive means mostly below about 14%; further: read at 38.3 µM for the half of the compounds with a filed dose; 0% is about no effect
* hit, by the source's call; ? = inconclusive; . = no result shown; [ ] = another dose, or the depositor's remark. Sampled rows, rich in hits. Any-hit rate of the full collection: about 22%. Unless noted, the call rests on the fitted dose curve; in most records, active means well fitted inhibition curve with a large enough effect; inconclusive means small, poorly fitted or top-dose-only effect, or another doubt; inactive means no such curve, though single readings can be large or run the other way.

SMILES	Shiga inhibitor	LmPK inh	Pf growth 96h	Pf growth 48h	Cycloheximide cs
O=C(Nc1c2c(nn1-c1ccccc1)CS(=O)(=O)C2)c1cc2ccccc2o1	11	-3%	-19%	-7%	7
C1CN(CCN2CCOCC2)CCN1	.	-1%	-33%	-15%	-3
Cc1ccc(C(=O)Nc2sc3c(c2C(=O)NCc2ccco2)CCCC3)cc1	34	0%	?	.	13
CCCC(C)NC(=O)COC(=O)c1cccc(NS(C)(=O)=O)c1 (configuration not stated)	19	2%	0%	68%	9
CCOC(=O)c1c(C)[nH]c(C(=O)COC(=O)c2ccccc2NC(=O)c2ccco2)c1C	-7	8%	35%	-4%	8
COc1ccc(-c2nn(CCC#N)cc2C(=O)Nc2cccc(C(=O)O)c2)cc1OC	-4	-2%	2%	11%	-2
CC(=O)n1cc([C@@H]2C=C(C(=O)N3CCN(Cc4ccccc4)CC3)O[C@H](OCc3ccc(CO)cc3)C2)c2ccccc21	-5	3%	3.3µM*	0.93µM*	-1
CCc1ccc(NC(=O)N(C2CCC(C)CC2)C2CCN(C(C)=O)CC2)cc1 (configuration not stated)	67*	-3%	?	-3%	31*
Cc1cccc(-n2ncc3c(N(CCO)CCO)ncnc32)c1	65*	3%	162%	185%	27*
CCOC(=O)C1=C(C)NC(SCc2cc(=O)[nH][nH]2)=C(C#N)C1c1cccs1 (configuration not stated)	-4	-3%	.	-3%	-1
COc1ccc(CCC(=O)OCC(=O)Nc2sccc2C(N)=O)cc1	.	.	8%	?	.
CCOc1ccccc1N1CCN(S(=O)(=O)c2ccc(Cl)s2)CC1	35*	5%	.	-15%	17*
S=c1[nH]nc(-c2ccccc2)n1/N=C/c1ccc(-c2ccccc2Cl)o1	4	2%	?	-6%	-2
Cc1cc(C)n(-c2nc3ccccc3nc2N2CCN(S(=O)(=O)c3ccc4ccccc4c3)CC2)n1	-12	-3%	5.2µM*	.	-1
Cc1c(C(=O)N(C)Cc2ccccc2)oc2ccc(S(=O)(=O)N3CCCC3)cc12	-23	6%	?	?	-2
CCOC(=O)Cn1c(Br)nc2c1c(=O)[nH]c(=O)n2C	18	0%	.	-10%	1
O=C(c1cc(-c2ccc(Cl)c(Cl)c2)on1)N1CCCC1	36*	5%	-17%	89%	21*
CCc1cccc(CC)c1NC(=O)CN1CCc2cc(OC)c(OC)cc2C1	0	-7%	-28%	-5%	5
COc1ccc(NC(C)=[N+](C)CCNS(=O)(=O)c2ccc(Cl)cc2)cc1Cl	21	-9%	?	?	16*
Cc1nn2c(N3CCN(C)CC3)c3c(nc2c1-c1ccccc1)CCCC3	-12	2%	9.3µM*	66%	-3
CCN(Cc1ccccc1)C(=O)CCS(=O)(=O)c1ccc2c(c1)NC(=O)CO2	-2	4%	86%	-7%	-3
Cc1noc(C)c1S(=O)(=O)Nc1ccc(C#N)cc1	-4	0%	22%	-6%	1
COC(=O)CSc1nc(-c2cccs2)ccc1C#N	50	0%	?	76%	36*
Cc1ccc(S(=O)(=O)N2CCN(c3ccnc4cc(Cl)ccc34)CC2)cc1	0	7%	?	10µM*	-1
COc1ccc(-c2c(C)nn3c(-c4ccccc4)cc(C)nc23)cc1	24	12%	?	-17%	6
SMILES	Shiga inhibitor	LmPK inh	Pf growth 96h	Pf growth 48h	Cycloheximide cs
Cc1cccc(C)c1NC(=O)Nc1cccs1	-13	8%	-16%	.	0
Cc1ccc(CCSCC(=O)O)cn1	-2	6%	2%	8%	-2
COc1ccc(-c2c(=O)n(OCc3nc4ccccc4[nH]3)c3ccccc3[n+]2[O-])cc1	33	-1%	0%	?	29*
O=C(NS(=O)(=O)Nc1ccccn1)c1c[nH]c2ccccc12	-3	5%	43%	35%	0
Cc1cc(C(=O)OCn2nnc3ccccc3c2=O)c(C)n1-c1ccccc1	69*	2%	1.9µM*	?	62*
Cc1cc(N2CCCCCC2)n2nc(C)c(-c3ccccc3)c2n1	-4	-1%	?	15%	-1
O=C(O)c1ccc(S(=O)(=O)c2ccc3c(c2)C(=O)N(NC(=O)c2cccnc2)C3=O)cc1	17	2%	-11%	27%	24*
O=c1c2ccccc2ncn1-c1ccccc1[N+](=O)[O-]	-7	2%	16%	7%	-2
CC(C)CN(C(=O)COc1ccc([N+](=O)[O-])cc1)c1c(N)n(CC(C)C)c(=O)[nH]c1=O	.	.	?	-3%	.
O=C1CCCN1CCCN=c1c([N+](=O)[O-])nn(-c2ccc(Cl)cc2)n1O	29	-4%	23%	?	13
O=C1c2ccccc2-c2nc3ccccc3nc21	52	?	.	?	29*
Oc1ccc2ccccc2c1CNc1cnc2ccccc2c1	92*	4%	?	.	29*
O=C(CCCn1c(SCC(=O)c2ccc(F)cc2)nc2ccccc2c1=O)NCc1ccccc1	-26	3%	10µM*	.	-4
O=C1CSC(c2cccnc2)N1Cc1ccc(Cl)cc1Cl (configuration not stated)	20	1%	9.3µM*	?	-2
C=C[C@@H]1c2cc(C)ccc2N(S(=O)(=O)c2ccc(C)cc2)[C@H](c2ccccc2C(F)(F)F)C1(C#N)C#N	.	.	123%	?	.
Cc1ccc(N(Cc2ccccc2)C(=O)Cc2ccc(S(=O)(=O)N3CCOCC3)s2)cc1	.	.	?	13µM*	.
O=C(Cc1c(F)cccc1Cl)NCc1cccnc1	.	0%	195%	0%	-3
Cn1c(=S)ccc2ccccc21	-4	0%	19%	22%	9
CCS(=O)(=O)N1CCC2(CC1)OCCN2S(=O)(=O)c1ccc(C)cc1	.	.	-31%	1%	.
COc1ccc(-c2csc(NC(=O)CCN3C(=O)C4CC=CCC4C3=O)n2)cc1OC (configuration not stated)	.	.	?	10µM*	.
Nc1nc(SCc2ccc(Cl)c(Cl)c2)n[nH]1	54	-3%	?	-13%	8
COCCN(C(=O)c1cc(Cl)ccn1)c1c(N)n(Cc2ccccc2)c(=O)[nH]c1=O	.	.	4%	-16%	.
O=C(c1cc(-c2cccc(Cl)c2)on1)N1CCOCC1	137*	-5%	20%	129%	25*
COc1cccc(NC(=O)/C=C/c2ccco2)c1	140*	16µM*	258%	306%	52*

Assay outcomes from PubChem.
